AmpC inh no detg: qHTS Inhibitors of AmpC Beta-Lactamase (assay without detergent); 330,000 tested, 0.52% active; Potency, µM (titrated, usually from 57.1 µM), for inactives: top-dose activity change, negative = inhibition, usual class: inhibitors; P00811; AmpC nitrocefin hydrolysis, absorbance 480 nm, 0.0001% Triton;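 also: plate controls were no compound for no effect and no enzyme for full effect; nearly all actives have a fitted effect of over 20% in size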
Target sequence (P00811 whole entry, looked up): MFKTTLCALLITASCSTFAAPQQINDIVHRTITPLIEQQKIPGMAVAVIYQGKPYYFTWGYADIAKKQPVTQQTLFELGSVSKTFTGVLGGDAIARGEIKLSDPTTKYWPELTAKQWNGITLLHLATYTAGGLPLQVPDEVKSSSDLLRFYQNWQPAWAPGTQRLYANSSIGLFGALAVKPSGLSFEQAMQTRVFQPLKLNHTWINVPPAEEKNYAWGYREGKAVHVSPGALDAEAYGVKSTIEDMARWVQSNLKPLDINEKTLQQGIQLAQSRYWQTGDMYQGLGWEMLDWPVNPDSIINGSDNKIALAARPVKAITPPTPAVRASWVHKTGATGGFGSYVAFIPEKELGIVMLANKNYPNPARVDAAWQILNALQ
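AmpC (5.3 nM in the dispensed reagent) in 20 mM phosphate pH 7.0 with 0.01% (detergent screen) or 0.0001% Triton X-100 was preincubated with compounds for 15 min at room temperature. Nitrocefin was then added from an 800 uM solution, and hydrolysis was followed at 480 nm.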
VACV Venus inh: qHTS for Stage-Specific Inhibitors of Vaccinia Orthopoxvirus: Venus Reporter Primary qHTS | 330,000 tested, 0.46% active | Vaccinia virus Venus reporter expression, fluorescence | Potency, µM (titrated, usually from 36.5 µM), for the others: at the top dose activity change, negative = inhibition, most hits filed as inhibitors; calls by dose curve; tested in A549 cells; also: % is scaled to controls: 0 for no effect and ±100 for the full control effect; nearly all actives have a fitted effect of over 30% in size
Vaccinia mCherry: qHTS for Stage-Specific Inhibitors of Vaccinia Orthopoxvirus: mCherry Reporter Primary qHTS | AID 720579, 2013 | Potency, µM (top dose mostly 36.5 µM), inactives show at the top dose activity change, negative = inhibition, usual class: inhibitors | 310,000 tested, 0.63% active | Vaccinia virus mCherry reporter infection, fluorescence; calls by dose curve; tested in A549 cells; also: % is scaled to controls: 0 for no effect and ±100 for the full control effect; nearly all actives have a fitted effect of over 35% in size
SARS PLP yeast: qHTS of Yeast-based Assay for SARS-CoV PLP. S. cerevisiae expressing SARS-CoV PLpro, growth rescue. AID 485353, 2010. Potency, µM (doses to about 32.9 µM), for the others: at the highest dose activity, positive = growth rescue, hits mostly activators. 330,000 tested, 0.19% active; calls by dose curve; also: 0% is about no effect; nearly all actives have a fitted effect of over 55% in size
AmpC inh detg: qHTS Inhibitors of AmpC Beta-Lactamase (assay with detergent). AID 485294, 2010. 370,000 tested, 0.041% active. AmpC hydrolysis of nitrocefin, absorbance 480 nm, 0.01% Triton. P00811. Potency, µM (top dose mostly 114 µM), for inactives: at the highest dose activity change, negative = inhibition, actives largely listed as inhibitors;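 also: 0% = no-compound wells and -100% = no-enzyme wells; nearly all actives have a fitted effect of over 25% in size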
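20 mM phosphate pH 7.0 + 0.01% (detergent screen) or 0.0001% Triton X-100; 5.3 nM AmpC reagent; cpd preinc 15 min RT; nitrocefin (800 uM stock) to start; A480 q20 s × 4 min; Activity was normalised to no-enzyme and no-compound control wells.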
The depositor's hits bear a star; [ ] = dose if it differs, or a comment. In the library only some 1.3% were active in any assay of this set; here they are far more common. Unless noted, calls follow the shape of the dose curve; as a rule, active = well fitted curve in the direction sought with a large enough effect; inconclusive = small, poorly fitted or top-dose-only effect, or another doubt; inactive = no such curve, though single readings can be large; an effect the other way counts as inactive or inconclusive. Potency is read from the fitted curve at half-maximal effect.

COc1ccc(C(=O)NNC(=S)NC(=O)c2ccc(OC)cc2)cc1 was read as AmpC inh no detg -35%, SARS PLP yeast -9% and AmpC inh detg -12%.
For Cc1ccc(-c2nc3cnccn3c2Nc2ccc3c(c2)OCO3)o1 the results were AmpC inh no detg 2.8µM*, VACV Venus inh -26%, Vaccinia mCherry inconclusive, SARS PLP yeast -2% and AmpC inh detg inconclusive.
`C=CCC[C@@H](Cc1ccc(F)cc1)C(=O)OC[C@@H](Cc1c[nH]c2ccccc12)NC(=O)[C@H](CC=C)CC(=O)N[C@H](CO)Cc1ccccc1` gave AmpC inh no detg -16%, VACV Venus inh 11µM*, Vaccinia mCherry -32% and SARS PLP yeast 2%.
For Cc1ccc(CN2CCOc3ccc(CN4CCC(O)(c5cccnc5)CC4)cc3C2)cc1 the results were VACV Venus inh -21% and Vaccinia mCherry -28%.
Screening O=C1NC(=O)C(=Cc2cc3c(cc2[N+](=O)[O-])OCO3)C(=O)N1 returned AmpC inh no detg inconclusive, VACV Venus inh -1%, Vaccinia mCherry -3%, SARS PLP yeast 0% and AmpC inh detg 50µM*.
COCC(=O)Nc1cc(C(=O)N2CCCC(C(C)=O)C2)cc2nc(-c3ccccc3)n(C)c12 (configuration not stated) was read as VACV Venus inh -12% and Vaccinia mCherry -11%.
COC(=O)c1ccc(C(=O)N2CCc3c(C(=O)NC(C)c4ccco4)c(OC)cc(=O)n3CC2)cc1 (configuration not stated) was read as VACV Venus inh 0% and Vaccinia mCherry -12%.
For CC(=O)Nc1ccc(S(=O)(=O)N2CCN(S(=O)(=O)N3CCCCC3)CC2)cc1 the results were AmpC inh no detg 0%, VACV Venus inh -12%, Vaccinia mCherry inactive, SARS PLP yeast 2% and AmpC inh detg 1%.
CCCC(=O)OCCNc1cc(Sc2nc3ccccc3[nH]2)c2nonc2c1[N+](=O)[O-] was read as AmpC inh no detg 13µM*, VACV Venus inh inconclusive, Vaccinia mCherry inconclusive, SARS PLP yeast -8% and AmpC inh detg inconclusive.
For O=C(Nc1ccc([N+](=O)[O-])cc1)Nc1ccc(N2CCOCC2)c2nonc12 the results were AmpC inh no detg -5%, VACV Venus inh 10µM*, Vaccinia mCherry inconclusive, SARS PLP yeast 4% and AmpC inh detg 0%.
COc1cccc(C(=O)NC(C)c2nnc3n2CCN(CC=C(C)C)CC3)c1 (configuration not stated) was read as VACV Venus inh -17% and Vaccinia mCherry -4%.
`O=C1CC(C(=O)Nc2ccccc2)C2(CCCC2)O1` (configuration not stated) gave AmpC inh no detg -8%, SARS PLP yeast 0% and AmpC inh detg inconclusive.
Cc1nc2sccn2c1CN1CCC2(CC1)CC2C(=O)Nc1ccc2c(c1)OCO2 (configuration not stated) was read as VACV Venus inh -9% and Vaccinia mCherry -14%.
CCOc1ccccc1NC(=O)C1CCCN(S(=O)(=O)c2cccc3cccnc23)C1 (configuration not stated) was read as AmpC inh no detg 5.6µM*, VACV Venus inh -5%, Vaccinia mCherry -17%, SARS PLP yeast 4% and AmpC inh detg -4%.
For O=C(Nc1ccccc1)Nc1ncc([N+](=O)[O-])s1 the results were AmpC inh no detg -21%[11.4 µM], VACV Venus inh inconclusive, Vaccinia mCherry 10µM*, SARS PLP yeast -4% and AmpC inh detg -14%.
`O=C(NCc1nnc2n1CCN(Cc1ccc(C(F)(F)F)cc1)CC2)c1ccccn1` gave VACV Venus inh 4% and Vaccinia mCherry -5%.
Cc1cc(C)cc(-c2nnc(SCC(=O)N3CCN(C(=O)c4ccco4)CC3)o2)c1 was read as AmpC inh no detg 103%, VACV Venus inh inconclusive, Vaccinia mCherry 8.9µM*, SARS PLP yeast 5% and AmpC inh detg -12%.
For COc1cc(C(=O)Nc2ccc3[nH]c(=O)sc3c2)cc(OC)c1OC the results were VACV Venus inh 20%, Vaccinia mCherry 21% and AmpC inh detg 12%.
`N/C(=N\c1nc2ccccc2o1)NC(=O)c1ccccc1` gave AmpC inh no detg -21%, VACV Venus inh -23%, Vaccinia mCherry -10%, SARS PLP yeast -10% and AmpC inh detg inconclusive.
Screening COc1ccc(C(=O)N2CCCCC2CCN2CCCCC2)cc1 (configuration not stated) returned VACV Venus inh -7%, Vaccinia mCherry -16% and AmpC inh detg 19%.
Screening CC(C)Oc1ccc(C(=O)NCC2Cc3cc(F)cc(-c4cnccn4)c3O2)cc1 (configuration not stated) returned VACV Venus inh 7% and Vaccinia mCherry -6%.
For CC(=O)OC1C[C@@]2(C)C(c3ccoc3)C[C@H]3O[C@@]32[C@@]2(C)C(=O)C(O)=C3C(C)(C)C(=O)C=C[C@]3(C)C12 (some centres not stated) the results were VACV Venus inh 8.9µM* and Vaccinia mCherry 7.1µM*.
O=C(CCS(=O)(=O)c1ccc(Br)cc1)Nc1ccc(Cl)c(C(F)(F)F)c1 was read as VACV Venus inh inconclusive, Vaccinia mCherry 11µM* and AmpC inh detg 4%.
For COC(=O)C1=C(c2ccc(-c3ccccc3)c(F)c2)C[C@@H]2CC[C@H]1N2C(=O)NC(C)C the results were AmpC inh no detg 179%, VACV Venus inh inconclusive, Vaccinia mCherry inconclusive, SARS PLP yeast 3% and AmpC inh detg -7%.
Screening O=C(Nc1ccc(Oc2ccccc2)cc1)c1ccc(Cn2c(=O)[nH]c3ccsc3c2=O)cc1 returned AmpC inh no detg 16µM*, VACV Venus inh -28%, Vaccinia mCherry inactive, SARS PLP yeast -3% and AmpC inh detg -6%.
`CN(CCO)C(=O)c1cn(C2CCN(Cc3cccc(C(F)(F)F)c3)CC2)nn1` gave VACV Venus inh -5% and Vaccinia mCherry -2%.
`CCCCn1nnc(NC(=S)NC(=O)c2ccc(OCC)c([N+](=O)[O-])c2)n1` gave AmpC inh no detg -16%, VACV Venus inh 1.3µM*, Vaccinia mCherry inconclusive, SARS PLP yeast 12% and AmpC inh detg 7%.
Screening Cc1ccc(CNc2nc(CN3CCN(C=O)CC3)nc3ccccc23)o1 returned VACV Venus inh 1% and Vaccinia mCherry -3%.
Cc1occc1C(=O)Nc1cccc(-c2nc(CNC(=O)c3ccc(N4CCCCC4)cc3)c(C)o2)c1 was read as VACV Venus inh -3% and Vaccinia mCherry -10%.
Screening CC(=O)Nc1cccc(C(=O)/C=C/c2ccc(Br)cc2)c1 returned AmpC inh no detg -7%, VACV Venus inh 11µM*, Vaccinia mCherry 22µM*, SARS PLP yeast -41% and AmpC inh detg 2%.
Screening Cc1ccccc1NC1=NCC(c2ccc([N+](=O)[O-])cc2)S1 (configuration not stated) returned AmpC inh no detg -42%, VACV Venus inh 13µM*, Vaccinia mCherry 11µM*, SARS PLP yeast 6% and AmpC inh detg -3%.

High-throughput results deposited in PubChem BioAssay by National Center for Advancing Translational Sciences (NCATS).
